Active and inactive are the calls of the source.
Legend:
Albumin (Bos taurus) = Albumin (Bos taurus) (UniProt P02769); assay: bovine serum albumin binders on microarray, profiling panel, artefact control for SMM control protein annotation, biochemical, small-molecule microarray, Alexa647 label, 635/667 nm fluorescence (AID 1118); details: BSA-A647 binding, fluorescence 635 nm, higher = more signal;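 also: score merges 667 nm emission intensity and signal-to-noise per printed compound spot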
[1] = small-molecule microarray binders of probe aXIP, primary screen, biochemical, NeuroSMM set, 635/667 nm fluorescence (AID 1119); details: higher = more signal, called active from +8 up or from −8 down;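 also: probe is the protein aXip251-270 applied at 1 µg/mL to compound-printed slides; binding of probe to printed compounds measured as 667 nm fluorescence plus signal to noise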
[2] = small-molecule binders of probe aNOTCH3, primary screen, biochemical, small-molecule microarray, 635/667 nm fluorescence (AID 1120); details: higher = more signal;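 also: probe is a biotin-tagged antibody raised against NOTCH3 rather than NOTCH3 protein; score merges spot fluorescence near 667 nm with spot signal to noise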
[3] = small-molecule binders of probe aNOTCH2, primary screen, biochemical, small-molecule microarray, 635/667 nm fluorescence (AID 1121); details: higher = more signal;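 also: score merges feature fluorescence read at 667 nm with its signal to noise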
[4] = molecular target: Carbonic anhydrase 2 (Homo sapiens) (UniProt P00918); assay: CAII small-molecule binders, profiling panel, biochemical, small-molecule microarray, Alexa647-labelled CAII (AID 1122); details: CAII-A647 binding fluorescence, higher = more signal
[5] = COS7 lysate on small-molecule microarray, probe aHis, 635 nm (AID 1123); details: COS7 cell lysate, fluorescence, higher = more signal;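 also: z-score combines 667nm fluorescence intensity with signal-to-noise per printed compound spot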
[6] = compound binding in COS7 lysate, probe aLAP1, primary screen, cell lysate, small-molecule microarray (AID 1124); details: probe aLAP1, fluorescence, higher = more signal;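 also: lysate comes from COS7 cells expressing LAP1 and is applied at 0.3 µg/mL; score merges spot fluorescence near 667 nm with signal-to-noise over triplicate slides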
Sam68 (KHDRBS1) = assay: Sam68 small-molecule binders, primary screen, biochemical, small-molecule microarray, 635 nm fluorescence (AID 1125); details: small-molecule microarray binding, higher = more signal;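 also: score merges 667 nm channel intensity with signal to noise over triplicate slides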
[7] = system: Chordin-like protein 2 (CHRDL2); assay: CHRDL2 small-molecule binders, primary screen, biochemical, small-molecule microarray, 635 nm fluorescence (AID 1126); details: small-molecule microarray binding, fluorescence 635 nm; higher = more signal;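 also: printed compound slides probed with Chrdl2 protein at 4 µg/mL for 1 h at 4 C; score merges 667 nm emission intensity with signal to noise over three replicate slides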
[8] = molecular target: Concanavalin-A (Canavalia ensiformis) (UniProt P02866); assay: ConA small-molecule binders, primary screen, artefact control for SMM control protein annotation, biochemical, small-molecule microarray, Alexa647 label, 635 nm (AID 1127); details: ConA-A647 binding fluorescence, higher = more signal;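 also: z combines 667 nm emission intensity with signal-to-noise across three replicate slides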
Sequence of Concanavalin-A (Canavalia ensiformis) (P02866 whole entry, looked up): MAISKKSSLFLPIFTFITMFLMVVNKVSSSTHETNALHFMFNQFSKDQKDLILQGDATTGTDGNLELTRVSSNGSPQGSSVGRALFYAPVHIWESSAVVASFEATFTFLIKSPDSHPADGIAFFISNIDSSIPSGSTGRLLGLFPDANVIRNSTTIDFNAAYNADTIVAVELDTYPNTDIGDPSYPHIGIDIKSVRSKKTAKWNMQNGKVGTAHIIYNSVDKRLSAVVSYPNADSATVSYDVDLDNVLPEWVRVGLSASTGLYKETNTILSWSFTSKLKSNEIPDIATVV

[9] = anti-His antibody binders, primary screen, artefact control for SMM control protein annotation, biochemical, small-molecule microarray, 635 nm fluorescence (AID 1128); details: anti-His Alexa647 antibody binding, higher = more signal;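 also: score merges feature fluorescence with signal-to-noise for each printed compound spot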
[10] = system: Human papillomavirus type 1a E7 protein (residues 1-88); assay: HPV1a E7 small-molecule binders, primary screen, biochemical, small-molecule microarray, residues 1-88, 635 nm (AID 1129); details: small-molecule microarray binding, fluorescence 635 nm; higher = more signal
[11] = molecular target: Focal adhesion kinase 1 (Homo sapiens) (UniProt Q05397); assay: small-molecule microarray binders of FAK, primary screen, biochemical, 635/667 nm fluorescence, BSA, DTT (AID 1130); details: PTK2 binding, 635 nm fluorescence, higher = more signal;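 also: composite of spot emission at 667 nm and signal to noise over triplicate slides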
Sequence of Focal adhesion kinase 1 (Homo sapiens) (Q05397 whole entry, looked up): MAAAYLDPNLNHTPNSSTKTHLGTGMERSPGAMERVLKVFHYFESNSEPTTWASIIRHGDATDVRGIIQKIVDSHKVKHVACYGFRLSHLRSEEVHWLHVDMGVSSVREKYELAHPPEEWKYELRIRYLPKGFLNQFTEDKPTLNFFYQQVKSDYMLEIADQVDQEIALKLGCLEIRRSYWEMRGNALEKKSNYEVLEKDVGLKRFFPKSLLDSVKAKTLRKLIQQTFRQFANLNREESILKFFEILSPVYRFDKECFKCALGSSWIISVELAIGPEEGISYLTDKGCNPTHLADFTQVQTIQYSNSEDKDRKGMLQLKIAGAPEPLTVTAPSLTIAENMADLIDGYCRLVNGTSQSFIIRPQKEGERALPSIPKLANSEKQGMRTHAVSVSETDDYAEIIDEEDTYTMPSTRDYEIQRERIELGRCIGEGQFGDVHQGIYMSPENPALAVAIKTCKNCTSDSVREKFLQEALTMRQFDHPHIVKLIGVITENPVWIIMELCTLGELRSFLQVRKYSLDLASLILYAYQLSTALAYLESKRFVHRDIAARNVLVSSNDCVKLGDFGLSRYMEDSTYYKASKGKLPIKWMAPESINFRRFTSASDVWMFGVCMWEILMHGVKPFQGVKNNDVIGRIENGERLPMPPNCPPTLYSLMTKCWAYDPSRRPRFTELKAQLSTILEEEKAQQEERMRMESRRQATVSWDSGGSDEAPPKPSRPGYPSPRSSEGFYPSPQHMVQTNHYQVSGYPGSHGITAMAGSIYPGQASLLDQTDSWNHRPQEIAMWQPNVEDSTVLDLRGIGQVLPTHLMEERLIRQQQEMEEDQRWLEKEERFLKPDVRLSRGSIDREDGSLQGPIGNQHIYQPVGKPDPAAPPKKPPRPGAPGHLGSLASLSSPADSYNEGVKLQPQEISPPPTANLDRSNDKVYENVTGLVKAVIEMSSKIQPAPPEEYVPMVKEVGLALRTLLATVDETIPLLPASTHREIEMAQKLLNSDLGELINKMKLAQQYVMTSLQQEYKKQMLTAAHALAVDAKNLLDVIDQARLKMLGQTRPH

[12] = system: Fibrinogen (Alexa647-labelled); assay: fibrinogen binders on compound microarrays, profiling panel, artefact control for SMM control-protein annotation, biochemical, small-molecule microarray, 635/667 nm fluorescence (AID 1131); details: fibrinogen-A647 binding fluorescence, higher = more signal;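 also: z-score merges 667 nm fluorescence with per-spot signal-to-noise over triplicate slides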
[13] = molecular target: Follistatin (Homo sapiens) (UniProt P19883); assay: follistatin binders on small-molecule microarrays, primary screen, biochemical, small-molecule microarray, 635/667 nm fluorescence (AID 1132); details: FST binding, 635 nm fluorescence, higher = more signal
Sequence of Follistatin (Homo sapiens) (P19883 whole entry, looked up): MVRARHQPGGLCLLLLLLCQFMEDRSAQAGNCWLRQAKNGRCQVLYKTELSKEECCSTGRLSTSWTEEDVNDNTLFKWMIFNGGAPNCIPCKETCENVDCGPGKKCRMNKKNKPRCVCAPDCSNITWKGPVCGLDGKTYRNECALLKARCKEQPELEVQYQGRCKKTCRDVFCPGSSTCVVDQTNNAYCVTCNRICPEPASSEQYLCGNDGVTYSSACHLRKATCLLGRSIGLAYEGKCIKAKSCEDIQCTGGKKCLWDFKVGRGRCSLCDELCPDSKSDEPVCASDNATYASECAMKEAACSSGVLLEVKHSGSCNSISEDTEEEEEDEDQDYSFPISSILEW

[14] = molecular target: Fibroblast growth factor 2 (Homo sapiens) (UniProt P09038); assay: FGF2 binders on small-molecule microarrays, primary screen, biochemical, small-molecule microarray, 635/667 nm fluorescence (AID 1133); details: small-molecule microarray binding, FGF2, fluorescence 635/667; higher = more signal
Sequence of Fibroblast growth factor 2 (Homo sapiens) (P09038 whole entry, looked up): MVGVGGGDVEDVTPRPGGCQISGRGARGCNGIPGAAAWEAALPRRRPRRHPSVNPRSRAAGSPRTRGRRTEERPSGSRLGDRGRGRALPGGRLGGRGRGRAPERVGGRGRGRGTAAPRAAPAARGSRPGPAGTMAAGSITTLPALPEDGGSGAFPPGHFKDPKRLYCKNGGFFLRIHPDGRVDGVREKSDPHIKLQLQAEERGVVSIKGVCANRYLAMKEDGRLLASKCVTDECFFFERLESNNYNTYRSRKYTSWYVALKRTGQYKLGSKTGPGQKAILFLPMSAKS

[15] = mitochondrial membrane potential change in A549 cells, profiling panel, cell-based, JC-1 fluorescence, basal, 24 h, 100 nL (AID 1138); details: higher = more signal;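 also: A549 lung adenocarcinoma cells under basal conditions with no added stimulus; test concentration not given here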
Lefty1 = Lefty1 binders on small-molecule microarrays, primary screen, biochemical, small-molecule microarray, 635/667 nm fluorescence (AID 1139); details: small-molecule microarray binding, fluorescence 635/667; higher = more signal
[16] = system: wheat germ agglutinin (Triticum aestivum), Alexa647-labelled; assay: wheat germ agglutinin binders on compound microarrays, profiling panel, artefact control for SMM control-protein annotation, biochemical, small-molecule microarray, 635/667 nm fluorescence (AID 1140); details: WGA-A647 binding, 635 nm fluorescence, higher = more signal;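 also: score merges 667 nm feature emission with signal to noise over triplicate slides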
[17] = molecular target: Luciferin 4-monooxygenase (Photinus pyralis) (UniProt P08659); assay: firefly luciferase enzyme inhibitors, primary screen, biochemical, luminescence, purified enzyme, 2006 set (AID 1141); details: SteadyGlo luminescence, 30 min, higher = more signal, called active from +8 up or from −8 down;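 also: cell-free assay with purified firefly luciferase at 100 ng per well in PBS; test concentration not given here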
Sequence of Luciferin 4-monooxygenase (Photinus pyralis) (P08659 whole entry, looked up): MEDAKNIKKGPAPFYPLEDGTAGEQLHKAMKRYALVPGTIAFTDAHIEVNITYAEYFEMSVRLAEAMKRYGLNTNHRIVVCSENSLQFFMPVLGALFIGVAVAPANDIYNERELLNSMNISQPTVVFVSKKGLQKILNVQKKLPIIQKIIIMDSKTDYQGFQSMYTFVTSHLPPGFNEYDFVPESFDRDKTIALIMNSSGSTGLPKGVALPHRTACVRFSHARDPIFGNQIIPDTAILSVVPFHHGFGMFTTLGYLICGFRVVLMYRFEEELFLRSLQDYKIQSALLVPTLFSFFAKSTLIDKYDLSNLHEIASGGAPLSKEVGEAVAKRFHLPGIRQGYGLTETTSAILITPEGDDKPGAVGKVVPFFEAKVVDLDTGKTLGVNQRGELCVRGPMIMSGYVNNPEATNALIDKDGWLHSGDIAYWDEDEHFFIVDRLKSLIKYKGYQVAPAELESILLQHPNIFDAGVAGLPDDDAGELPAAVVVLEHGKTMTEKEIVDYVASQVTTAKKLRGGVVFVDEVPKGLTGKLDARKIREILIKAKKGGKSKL

Sequence of Albumin (Bos taurus) (P02769 whole entry, looked up): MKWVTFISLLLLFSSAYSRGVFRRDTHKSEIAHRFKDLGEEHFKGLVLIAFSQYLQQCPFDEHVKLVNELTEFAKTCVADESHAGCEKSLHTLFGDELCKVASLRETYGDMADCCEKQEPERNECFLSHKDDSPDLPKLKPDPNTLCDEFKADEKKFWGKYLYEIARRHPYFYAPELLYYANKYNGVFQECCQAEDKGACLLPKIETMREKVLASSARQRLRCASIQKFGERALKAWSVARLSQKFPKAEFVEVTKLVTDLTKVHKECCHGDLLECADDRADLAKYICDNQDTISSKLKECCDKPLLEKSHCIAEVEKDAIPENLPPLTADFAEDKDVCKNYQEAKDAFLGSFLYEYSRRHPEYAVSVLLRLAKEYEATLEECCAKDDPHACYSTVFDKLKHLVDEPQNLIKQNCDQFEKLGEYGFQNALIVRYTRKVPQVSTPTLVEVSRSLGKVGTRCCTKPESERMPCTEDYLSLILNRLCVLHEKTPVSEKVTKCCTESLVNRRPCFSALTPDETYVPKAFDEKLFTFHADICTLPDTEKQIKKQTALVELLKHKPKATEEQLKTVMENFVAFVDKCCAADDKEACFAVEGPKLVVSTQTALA

Compound	composite z-score (Albumin (Bos taurus))	composite Z-score [1]	composite z-score [2]	composite z-score [3]	composite z-score [4]	composite z-score [5]	composite z-score [6]	composite z-score (Sam68 (KHDRBS1))	composite z-score [7]	composite z-score [8]	composite z-score [9]	composite z-score [10]	composite z-score [11]	composite z-score [12]	composite z-score [13]	composite z-score [14]	z-score [15]	composite z-score (Lefty1)	composite z-score [16]	z-score [17]
C=CCC(OC(C)=O)[C@@H]1[C@@H](N(Cc2cc3ccccc3o2)C(=O)c2cccc3ccccc23)c2cc(OCCCO)ccc2N1C(=O)c1ccc(-c2ccccc2)cc1 (stereo not given in full)	0.236	-0.418 (inactive)	0.0779	-0.113	-0.0159	0.317	-0.187	0.195	0.107	-0.505	-0.202	0.0155	-0.166	-0.827	0.791	0.401	0.461	0.218	0.297	-0.219 (inactive)
COC(=O)[C@@]1(Cc2ccc(OC)cc2)[C@H]2c3cc(C(=O)N4CCCC4)n(Cc4ccc(C)c(F)c4F)c3C[C@H]2CN1C(=O)c1ccccc1	1.05	-0.572 (inactive)	0.538	0.223	0.744	3.22	0.345	1.3	-0.596	1.15	1.39	1.27	1.32	0.97	0.884	-0.294	1.41	-0.161	1.32	1.44 (inactive)
CCCC[C@@H]1C[C@H]1[C@@H](NC(=O)c1ccco1)c1ccccc1C(F)(F)F	0.706	-0.234 (inactive)	1.91	0.752	0.561	1.09	0.451	-0.215	0.23	0.418	-0.422	0.0662	0.57	0.349	0.674	-0.527	-0.914	-0.302	1.15	1.8 (inactive)
Cc1ccc(S[C@]2(C(=O)NCCCN(C)C)CC(=O)N(Cc3cc(C(F)(F)F)cc(C(F)(F)F)c3)[C@@H]2c2ccc(CO)cc2)cc1	0.384	0.624 (inactive)	-0.149	-0.106	0.874	0.616	0.357	-0.427	-0.869	-0.949	-0.237	-0.817	0.145	-0.603	-0.802	-1.33	0.134	-0.493	0.0796	-0.303 (inactive)
CC(C)N1C(=O)c2ccccc2[C@](C)(C(=O)NCCN2CCOCC2)[C@@H]1c1ccc(CO)cc1	0.406	-0.523 (inactive)	-0.0697	-0.195	0.766	2.48	0.385	0.359	-1.12	-0.0721	-0.293	-0.0941	0.356	-0.726	0.897	-0.574	-0.662	-0.117	-0.489	-0.265 (inactive)

— PubChem BioAssay
